CHX counter: Cycloheximide Counterscreen for Small Molecule Inhibitors of Shiga Toxin. cell reporter, cycloheximide protein synthesis inhibition counterscreen. max response, %. 300,000 compounds, 12% hits. AID 2314, 2010; in the data active = max response mostly above about 13%, no sharp cut-off; inactive = mostly below about 14%; also: read at 38.3 µM for the half of the compounds with a filed dose; 0% is about no effect
Pf growth 48h: Primary qHTS for delayed death inhibitors of the malarial parasite plastid, 48 hour incubation; Potency, µM (top dose mostly 28.7 µM), inactives show at the top dose activity change, negative = inhibition, hits mostly inhibitors; P. falciparum luciferase growth in erythrocytes, 48 h; 310,000 compounds, 5.9% hits; AID 504832, 2011; also: potency is read from the fitted curve at half-maximal effect; % is scaled to controls: 0 for no effect and ±100 for the full control effect
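Luminescence readout; reporter = integrated firefly luciferase in P. falciparum. RBC culture at 2% hematocrit, 0.1% parasitemia final, 37 C/5% CO2; decreased signal taken as growth inhibition.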
Shiga toxin inh: A qHTS for Small Molecule Inhibitors of Shiga Toxin; Vero cells, Shiga toxin protein synthesis inhibition reporter; inhibition, % at 38.7 µM; 290,000 compounds, 9.2% hits; in the data active = inhibition mostly above about 28%, no sharp cut-off; inactive = mostly below about 43%; also: 0% is about no effect
HCV inh: qHTS Assay for Inhibitors of Hepatitis C Virus (HCV); Potency, µM (titrated, usually from 41.8 µM), for the others: at the top dose activity change, negative = inhibition, hits mostly inhibitors; 340,000 compounds, 3.4% hits; Huh7.5.1 HCVcc-Cre infection, luciferase reporter, 44 h; AID 651820, 2012; also: potency is read from the fitted curve at half-maximal effect; % is scaled to controls: 0 for no effect and ±100 for the full control effect
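Infectious HCV cell culture screen: compound-treated cells (1,000/well, pre-plated 4 h) are infected with HCVcc-Cre at roughly 0.5 moi and grown 44 h. Infection is quantified by luciferase signal after 15 min substrate incubation at room temperature.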
AMA1-RON2 inh: qHTS for Inhibitors of AMA1-RON; Towards Development of Antimalarial Drug Lead: Primary Screen; 360,000 compounds, 0.2% hits; Potency, µM (series often up to 58.2 µM), inactives show at the highest dose activity change, negative = inhibition, usual class: inhibitors; AlphaScreen AMA1-biotinylated RON2 peptide binding; AID 720542, 2013; Plasmodium falciparum AMA1 (3D7) - RON2 peptide interaction;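 also: potency is read from the fitted curve at half-maximal effect; 0% = vehicle wells and -100% = peptide control; nearly all actives have a fitted effect of over 45% in size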
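AMA1 (3D7) with his tag at 25 nM final met compounds first, then biotinylated RON2 peptide at 25 nM; detection used donor plus acceptor beads, 10 µg/mL apiece, read by AlphaScreen after 30 min at room temperature.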
Pf growth 96h: Primary qHTS for delayed death inhibitors of the malarial parasite plastid, 96 hour incubation; P. falciparum luciferase reporter growth, 96 h; Potency, µM (titrated, usually from 28.7 µM), for the others: at the highest dose activity change, negative = inhibition, actives largely listed as inhibitors; 320,000 compounds, 6.9% hits; AID 504834, 2011; also: potency is read from the fitted curve at half-maximal effect; % is scaled to controls: 0 for no effect and ±100 for the full control effect
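P. falciparum expressing integrated firefly luciferase, in erythrocytes at 2% hematocrit, 0.05% parasitemia, incubated with compounds 96 h at 37 C, 5% CO2. Growth inhibition read as loss of luminescence; two-generation exposure targets delayed-death apicoplast inhibitors.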
* hit, by the source's call; ? = inconclusive; nt = not tested or not shown; + = active, no number; [ ] = another dose, or the depositor's remark. Compounds with a hit are over-represented: about 21% of the library has one in this group of screens. Unless noted, calls follow the shape of the dose curve; as a rule, active = well fitted curve in the direction sought with a large enough effect; inconclusive = small, poorly fitted or top-dose-only effect, or another doubt; inactive = no such curve, though single readings can be large; an effect the other way counts as inactive or inconclusive.

SMILES | CHX counter | Pf growth 48h | Shiga toxin inh | HCV inh | AMA1-RON2 inh | Pf growth 96h
Cc1ccc(N(Cc2cc(=O)[nH]c3ccccc23)C(=O)CCl)c(C)c1 | 0.6 | 9.28µM* | -11.1 | ? | 13.0% | 6.57µM*
C[C@]12CCC(=O)CC1=CCC1C3CC=C(C#N)[C@@]3(C)CC[C@@]12O (some centres not stated) | -1.7 | 7.0% | -9.1 | 5.3% | -1.1% | 6.0%
CCCCN(C(C)=O)c1c(CC)nc2ccc(C(=O)NCCCN(C)C)cn12 | nt | nt | nt | nt | -10.8% | nt
CC(C)(C)NCC(O)c1cc(Cl)c(N)c(C(F)(F)F)c1 (configuration not stated) | nt | 13.5µM* | nt | nt | nt | 8.49µM*
Cc1cccc(Nc2nc(OCC#N)nc(N(C)C)n2)c1 | -1.9 | -179.3% | -0.4 | -5.5% | 10.4% | 11.7µM*
CC1CCC(NC(=O)CSc2nnc(-c3cccnc3)o2)CC1 (configuration not stated) | nt | 10.3% | nt | 6.7% | 14.3% | -17.5%
O=C(COc1coc(CN2CCN(c3cccc(Cl)c3)CC2)cc1=O)NC1CCCC1 | nt | 9.28µM* | nt | ? | 1.2% | ?
CN1CCN(c2ccc(C(=O)c3ccc(Br)cc3)cc2[N+](=O)[O-])CC1 | 7.1 | -15.6% | 39.6 | 10µM* | ? | -2.3%[5.75 µM]
CC1=C(C(=O)OC2CCCC2)C(c2coc3ccccc3c2=O)C2=C(CCCC2=O)N1 (configuration not stated) | 8.5 | ? | -8.6 | 8.8% | 4.7% | 4.9%
Cc1ccn2c(c1)nc(=O)c1cc(S(=O)(=O)N3CCCCC3)ccc12 | -7.6 | ? | -8.5 | 0.8% | 1.4% | 0.1%
O=C(NNc1c2ccccc2nc2ccccc12)c1ccc(Cl)cc1 | -7.3 | 13.1µM* | -10.9 | ? | 4.6% | -1.2%
Cc1ccc([N+](=O)[O-])cc1S(=O)(=O)NCCc1c(C)[nH]c2c(C)cccc12 | -6.6 | 10.4% | -0.8 | -8.9% | -2.8% | 9.28µM*
COc1cccc(C(=O)N2CCN(C(=O)COc3ccc4ccccc4c3)CC2)c1 | 0.7 | -0.6% | 14.1 | ? | 7.9% | -5.2%
CCN(C(=O)C1CCCN1S(=O)(=O)c1ccc2c(c1)n(C)c(=O)c(=O)n2C)c1ccccc1 (configuration not stated) | -3.6 | 8.8% | -0.5 | 9.5% | -2.5% | ?
CC(O)c1cccc(N=Cc2ccc3ccccc3c2O)c1 (configuration not stated) | -1.0 | 40.6% | -5.0 | 7.2% | 13.4% | 1.5%
Cc1cc(C)nc(NNC(=O)c2ccccc2O)n1 | -4.0 | 11.2% | -2.3 | -6.9% | 94.5% | -22.9%
COc1ccc(NC(=O)c2cc(-c3cccnc3)nc3c(C)c(C)ccc23)c(OC)c1 | -1.3 | ? | -4.8 | 12.6µM* | -6.9% | 0.828µM*
NNC(=O)Cn1c(COc2ccc(Cl)cc2)nc2ccccc21 | 0.6 | -29.1% | 20.5 | 11.2µM* | 41.0% | ?
COC(=O)c1cncn1C(C)c1ccccc1 (configuration not stated) | -0.7 | ? | 1.4 | ? | 18.1% | 2.08µM*
C=CCNC(=O)C1CC(=O)N(c2ccc(OCc3ccccc3Cl)cc2)C1 (configuration not stated) | 33.3* | 36.6% | 33.2* | -1.3% | -10.0% | ?
COc1ccc(CN(C(=O)c2ccc(-c3ccccc3)[nH]2)C(C(=O)NCC2CCCO2)c2ccc(C)o2)cc1 (configuration not stated) | -3.0 | 8.28µM* | -7.1 | -19.0% | ? | 6.57µM*
Cc1ccc(C(C)n2cc(C(=O)NCc3ccccn3)nn2)cc1 (configuration not stated) | -2.2 | 13.3% | -7.0 | 6.3% | 114.4% | 28.2%
COC(=O)c1sc(NC(=O)c2cc(C)on2)nc1C | 27.0* | 59.9% | 36.1* | 1.5% | 13.9% | 85.6%
COc1cc(C(=S)N2CCOCC2)cc(OC)c1OC(=O)c1ccccc1[N+](=O)[O-] | -1.7 | 11.2% | -4.0 | 15.8µM* | ? | -8.8%
COc1ccc(Cl)cc1C(=O)C1CCCN(Cc2cnc(C)s2)C1 (configuration not stated) | 17.4* | ? | 52.8* | -14.5% | -23.8% | ?
SMILES | CHX counter | Pf growth 48h | Shiga toxin inh | HCV inh | AMA1-RON2 inh | Pf growth 96h
Cc1n[nH]c(C)c1N=Nc1ccc(Br)cc1 | 27.0* | 18.5% | 51.4 | ? | -9.2% | 29.5%
COc1ccccc1CCNC1CCCCCC1 | -2.9 | 4.0% | -4.0 | -8.9% | 3.9% | 0.0%
COc1ccc(-c2csc(Nc3cccnc3)n2)cc1OC | 21.3 | ? | + | ? | -11.9% | 145.6%
COC(=O)Nc1nnc(/C=C/c2ccccc2)s1 | 11.5 | 42.0% | 49.2* | 7.6% | -2.3% | 33.9%
S=C1NCCc2ccccc2C1c1ccccc1 (configuration not stated) | -3.3 | 8.28µM* | 7.0 | -7.3% | 35.6% | ?
Cn1cc(SCC(=O)Nc2ccc3c(c2)OCCO3)c2ccccc21 | 24.2* | 28.1% | 63.3* | -5.0% | -7.5% | 33.4%
Cc1ccc(NC(=O)c2cccc(OCc3c(C)noc3C)c2)c(C)c1 | 2.9 | -14.3% | 38.0 | ? | 1.2% | ?
C[C@H]1CCC[C@@H](O)CCC/C=C/c2cc(O)cc(O)c2C(=O)O1 | -2.9 | 80.6% | -10.6 | nt | 8.3% | 0.6%
O=C(Nc1ccccc1O)c1csc2c1CCCC2 | 35.1* | ? | 98.3* | ? | -6.4% | 30.3%
CCNC(=O)NC(=O)C(C)OC(=O)c1c(C)nn(Cc2ccccc2)c1Cl (configuration not stated) | -1.8 | 13.1µM* | -3.7 | 12.2% | 9.4% | ?
Cc1cccnc1NC(=O)CNC(=O)c1sc2ccccc2c1Cl | nt | 76.9% | nt | -10.3% | 5.6% | 45.2%
CCNC(=O)NC(=O)C(C)OC(=O)c1cccn1C (configuration not stated) | -1.3 | 10.4µM* | -1.7 | 10.7% | 5.8% | 79.1%
COCCNC(=O)C1(C)CCCN(C(=O)c2cnc3ccccc3n2)C1 (configuration not stated) | nt | nt | nt | nt | 3.9% | nt
CCOC(=O)CNC(=O)c1sc(NC(=O)c2cccc(F)c2)nc1C | 26.3* | nt | 66.0* | 13.9% | -12.7% | -49.9%
O=C(CNC(=O)OCc1ccccc1)NC1CCCCCC1 | -1.8 | 10.0% | 13.9 | 4.0% | 54.6% | 0.0%
NS(=O)(=O)c1cccc(NC(=O)CN2C(=O)C(=O)N(Cc3ccccc3)C2=O)c1 | nt | nt | nt | -5.9% | 12.1% | nt
CCCN(CC1CC1)CC(O)c1ccccc1 (configuration not stated) | 6.1 | 14.7µM* | 13.4 | 7.5% | -10.6% | 13.1µM*
CCCc1nc2cc(CC(=O)OC)ccc2o1 | 21.7* | 12.3% | 17.3 | 17.5% | -3.9% | 49.7%
Cc1ncc(CN2CCCC(C(=O)c3sccc3C)C2)s1 (configuration not stated) | 7.5 | -15.7% | -22.0 | -8.0% | -0.8% | 11.7µM*
Cc1ccc(CN2C(=O)C3CCCN3c3ncccc32)cc1 (configuration not stated) | -4.3 | -20.3%[0.00184 µM] | -4.5 | -8.6% | 4.2% | ?
CC(c1nnc(SCC(=O)Nc2cccnc2Cl)n1Cc1ccccc1)N(C)C (configuration not stated) | -0.5 | -5.9% | -9.0 | -3.4% | 28.8% | 22.3%

Screens: PubChem BioAssay, National Center for Advancing Translational Sciences (NCATS)
